SMILES strings stand for the structures. Results filed as inconclusive are left out. Calls of active or inactive are those of the source. The call rests on the fitted dose curve; in most records, active means well fitted activation curve with a large enough effect in the repeat runs; inconclusive means weak or mixed curves; inactive means flat fitted curve, though single readings scatter.

The assay is described as follows: qHTS assay for small molecule agonists of the antioxidant response element (ARE) signaling pathway measured by Nrf2-dependant transcriptional activity (AID 720636). Further: % of control where 0% means no effect. Conditions: ARE-luc HepG2, Nrf2 luciferase reporter, 16 h; series mostly up to 92.4 µM; activation: at the top concentration. From the text:
National Center for Advancing Translational Sciences [NCATS] NIH Chemical Genomics Center [NCGC] U.S. Environmental Protection Agency [EPA] National Institutes of Environmental Health Sciences [NIEHS] National Toxicology Program [NTP] Assay Overview: The antioxidant response element (ARE) signaling pathway plays an important role in the cellular anti-oxidant defense. Exposure to stressors which are exogenous like ionizing radiations, chemicals, U-V light, and endogenous like cell signaling, metabolic processes or inflammation, reactive oxygen species (ROS), can induce oxidative stress in the cells. Oxidative stress has been implicated in the pathogenesis of a variety of diseases ranging from cancer to neurodegeneration. ARE-luc HepG2 cell line (Simmons et al., Current Chemical Genomics, 5:1-12, 2011) has been used for identifying the chemicals that induce oxidative stress. The cell line has an Nrf2-responsive luciferase reporter gene that has been engineered to measure Nrf2-dependant transcriptional activity.
Assay Protocol Summary: For measuring ARE induction; 2,000 ARE-luc HepG2 cells in 5 uL of assay medium containing 1% dialyzed FBS per well were dispensed into white wall/solid bottom 1536-well plates using a Flying Reagent Dispenser (FRD) (Aurora Discovery). The assay plates were incubated for 6 hr at 37 C to allow cell attachment to the well bottom, followed by the transfer of 23 nL compound or DMSO vehicle by a pin tool (Kalypsys). The plates were incubated for 16 hr at 37 C and 5% CO2, followed by the addition of 5 uL of ONE-GloTM luciferase reagent (Promega) into each well using FRD. After 30 min room temperature incubation, plates were read on a ViewLux plate reader (PerkinElmer).
On the technique in general: Quantitative high-throughput screening tests each substance at several concentrations.
As to `N#CC(O)c1ccccc1` (stereo not given), the “activation” value is 0.332% (inactive).

`NNC(N)=S`: the “activation” value was -0.273% (inactive).

For the molecule `CC(C)[C@]12CC(=O)[C@H](C)[C@H]1C2`, the Potency result was “inactive”.

Take `O=[N+]([O-])c1ccc(O)c([N+](=O)[O-])c1`: the “activation” value was 0.101% (inactive).

As for `CN(C)C(=O)Cl`, the “activation” value is -0.487% (inactive).

`CC12CC1(C)C(=O)N(c1cc(Cl)cc(Cl)c1)C2=O` (stereo not given): the Potency result was “inactive”.

In the case of `O=Cc1ccc2c(c1)OCO2`, the “activation” value was 1.09% (inactive).

`Cc1ccc(OP(=O)(Oc2ccc(C)cc2)Oc2ccc(C)cc2)cc1`: the Potency entry is “inactive”.

`CCCCOC(C)=O`: the “activation” value was -1.46% (inactive).

For the molecule `N#CCCCCC#N`, the “activation” value is -1.4% (inactive).

On to `O=C(O)CBr`, for which the “activation” value is 0.238% (inactive).

On to `CCOP(=O)(OCC)OCC`, for which the Potency entry was “inactive”.

For the molecule `BrCC(Br)(Br)Br`, the “activation” value was -2.52% (inactive).

Regarding `COc1c(C(C)(C)C)cc([N+](=O)[O-])c(C)c1[N+](=O)[O-]`, the “activation” value was -1.06% (inactive).

With `Clc1ccccc1`, the “activation” value was -0.933% (inactive).

Take `c1ccoc1`: the “activation” value is -0.156% (inactive).

With `Cc1cccc(C)c1N`, the “activation” value was -1.5% (inactive).

Turning to `C=CC(=O)OCC(C)C`, the “activation” value was -0.674% (inactive).

`C=CC#N`: the “activation” value was -0.504% (inactive).

With `C=COC(C)=O`, the “activation” value is -0.111% (inactive).

Regarding `CC(C)(OOC(C)(C)c1ccccc1)c1ccccc1`, the Potency result was “inactive”.

Turning to `C/C=C/CC#N`, the “activation” value was -1.09% (inactive).

On to `Cc1cc(C)cc(OP(=O)(Oc2cc(C)cc(C)c2)Oc2cc(C)cc(C)c2)c1`, for which the “activation” value is -1.06% (inactive).

As to `CC(C)(COCC1CO1)COCC1CO1` (stereo not given), the “activation” value was -0.242% (inactive).

As for `CC(C)Br`, the “activation” value is -0.101% (inactive).

In the case of `CC(C)OS(C)(=O)=O`, the “activation” value was 0.165% (inactive).

For `Oc1cc(Cl)ccc1Cl`, the Potency result was “inactive”.

Regarding `N#CCc1ccccc1`, the “activation” value was -0.457% (inactive).

Regarding `Cl/C=C/CCl`, the “activation” value was -1.13% (inactive).

For the molecule `Nc1cc(Cl)ccc1Cl`, the “activation” value was -1.44% (inactive).

On to `Clc1cccc(Cl)c1Cl`, for which the Potency result was “inactive”.

As for `BrCC(Br)C1CCC(Br)C(Br)C1` (stereo not given), the “activation” value is -0.761% (inactive).

With `CCOP(=S)(OCC)Oc1nc(Cl)c(Cl)cc1Cl`, the Potency entry was “inactive”.

Regarding `CCCCC#N`, the “activation” value is -0.539% (inactive).

With `COc1cc(-c2ccc(N)c(OC)c2)ccc1N`, the Potency entry was “inactive”.

Consider `Cc1cc(Cl)ccc1O`, for which the “activation” value is -0.315% (inactive).

`Oc1cccc(Cl)c1`: the “activation” value is -0.72% (inactive).

On to `CCCC[N+](=O)[O-]`, for which the “activation” value was -0.808% (inactive).

Regarding `Clc1ccc(Cl)c(Cl)c1`, the Potency entry was “inactive”.

Regarding `C=CCBr`, the “activation” value is -3.12% (inactive).

Values taken from PubChem BioAssay (NCATS).
